According to PubChem BioAssay (EPA / NIEHS):
Records with an inconclusive call do not appear. The source made the active and inactive calls. How the source made its calls, unless noted: active means hit-call score of the fitted dose curve at least 0.9, where 1 is the maximum; inactive means score below 0.9.

Key:
[1] = CCTE_Mundy_HCI_Cortical_Synap_Neur_Matur_NeuriteLength: CCTE's Synaptogenesis and Neurite Maturation Assay in rat cortical cells for Neurite Length, Mundy Lab (AID 2284214)
Summary of the method: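 Cultures of rat primary cortical cells received chemical at DIV 7 and were fixed at DIV 12, after glial arrest with AraC at DIV 5. Neurite length was measured by automated imaging of MAP2 immunofluorescence.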

[2] = CCTE_Mundy_HCI_Cortical_Synap_Neur_Matur_NeuriteSpotCountPerNeuron: CCTE's Synaptogenesis and Neurite Maturation Assay in rat cortical cells for Neurite Spot Count per Neuron Count, Mundy Lab (AID 2284215)
Summary of the method: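 Developing rat cortical neurons, with glia suppressed by AraC, are exposed to chemicals from DIV 7 to DIV 12. Automated fluorescence imaging of MAP2-labelled neurites and synaptophysin puncta yields a count per neuron, normalised against DMSO wells.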

[3] = CCTE_Mundy_HCI_Cortical_Synap_Neur_Matur_SynapseCount: CCTE's Synaptogenesis and Neurite Maturation Assay in rat cortical cells for Synapse Count, Mundy Lab (AID 2284218)
Summary of the method: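 Cells were plated, allowed 2 hr to attach, treated with AraC at DIV 5, then exposed to chemicals from DIV 7 until DIV 12. After fixation and MAP2/synaptophysin immunolabelling, synapses per neuron were quantified by automated imaging against DMSO.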

[4] = CCTE_Mundy_HCI_Cortical_Synap_Neur_Matur_NeuriteCount: CCTE's Synaptogenesis and Neurite Maturation Assay in rat cortical cells for Neurite Count, Mundy Lab (AID 2284222);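 further: exposure from day 7 to day 12 in vitro with readout at day 12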
Summary of the method: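 Primary rat cortical cells were plated, treated with AraC at DIV 5, then exposed to chemicals from DIV 7 through DIV 12. After fixation and immunostaining for MAP2 and synaptophysin, imaging quantified neurites, with DMSO as the negative control.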

[5] = CCTE_Mundy_HCI_Cortical_Synap_Neur_Matur_CellBodySpotCount: CCTE's Synaptogenesis and Neurite Maturation Assay in rat cortical cells for Cell Body Spot Count, Mundy Lab (AID 2284223)
Summary of the method: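 Chemicals were applied to AraC-treated rat primary cortical cells at DIV 7 and measured at DIV 12. Fixed cells were labelled for MAP2, synaptophysin and nuclei, and high-content imaging gave cell body synaptophysin spot counts per neuron relative to DMSO.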

[6] = CCTE_Mundy_HCI_hNP1_Pro_ResponderAvgInten: CCTE's Proliferation Assay in human neuroprogenitor cells, Mundy Lab (AID 2284224; active means hit-call score of the fitted dose curve at least 0.9, where 1 is the maximum;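 further: human neural progenitor cells hNP1 derived from WA09 embryonic stem cells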)
Summary of the method: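 Proliferation was scored as BrdU labelling intensity in human neural progenitors derived from WA09 embryonic cells, measured 26.25 hours after chemical dosing. Activity was fitted relative to DMSO.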

[7] = UKN2_HCS_IMR90_cell_viability: Viability Assessment in the University of Konstanz (UKN) Leist Lab Neural Crest Cell Migration Assay in human induced IMR90 Pluripotent Stem Cells (UKN2) (AID 2284233);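 further: cells exposed to compound for 24 h after a 24 h migration phase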
Summary of the method: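 After calcein-AM/Hoechst staining, viability is quantified by high-content fluorescence imaging, relative to DMSO, in iPSC (IMR90)-derived neural crest cells. Exposure lasts 24 h, starting after a 24 h migration period on PLO/laminin/fibronectin coating.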

[8] = CCTE_Mundy_HCI_Cortical_NOG_NeuronCount: CCTE's Neurite Outgrowth Assay in rat cortical cells for Neuron Count, Mundy Lab (AID 2284236; active means hit-call score of the fitted dose curve at least 0.9, where 1 is the maximum;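 further: neurons counted by imaging betaIII-tubulin and Hoechst stained cortical cells; cells exposed to compound for about 48 hours before fixation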)
Summary of the method: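 Read-out: neuron number by high-content imaging of betaIII-tubulin (Alexa Fluor-488) and Hoechst-labelled rat primary cortical cells.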

[9] = CCTE_Mundy_HCI_Cortical_NOG_BPCount: CCTE's Neurite Outgrowth Assay in rat cortical cells for Branch Point Count, Mundy Lab (AID 2284237);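 further: branch points counted about two days after chemical exposure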
Summary of the method: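 Measured 50.33 h after dosing, this morphology endpoint uses rat primary cortical cultures labelled for betaIII-tubulin. Branch points are quantified by high-content imaging, with DMSO as negative control and baseline.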

[10] = CCTE_Mundy_HCI_hNP1_Casp3_7: CCTE's Caspase-Glo 3/7 Assay in human neuroprogenitor cells for Apoptosis, Mundy Lab (AID 2284240)
Summary of the method: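 Apoptosis is scored by activated caspase-3/7 luminescence in WA09-derived neural progenitor cells, measured 26.5 h after chemical dosing. Values represent gain of signal relative to DMSO vehicle.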

[11] = CCTE_Mundy_HCI_Cortical_Synap_Neur_Matur_NeuronCount: CCTE's Synaptogenesis and Neurite Maturation Assay in rat cortical cells for Neuron Count, Mundy Lab (AID 2284242; active means hit-call score of the fitted dose curve at least 0.9, where 1 is the maximum)
Summary of the method: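 Cortical cells from rat are plated, treated with AraC at DIV 5, and exposed to test chemicals with a media change at DIV 7. At DIV 12 they are fixed and immunostained (MAP2, synaptophysin), and imaged neuron counts are compared against DMSO controls.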

[12] = IUF_NPC2c_oligodendrocyte_migration_120hr: Leibniz Research Institute for Environmental Medicine (IUF) 120-hour Neural Progenitor Cell Migration Assay for Oligodendrocyte Migration (NPC2c) (AID 2284297);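 further: O4-positive oligodendrocyte migration distance divided by radial glia migration distance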
Summary of the method: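 Using fetal brain neural progenitor spheres differentiating in N2 medium at 37C, compounds were present for 120 h. Oligodendrocyte migration distance, normalized to radial glia migration, was measured from imaged O4 staining.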

[13] = IUF_NPC2a_radial_glia_migration_120hr: Leibniz Research Institute for Environmental Medicine (IUF) 120-hour Neural Progenitor Cell Migration Assay for Radial Glia Migration (NPC2a) (AID 2284298)
Summary of the method: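 Exposure of 0.3 mm primary hNPC spheres runs day 0 to 120 h with a half-volume medium change at day 3. Fixed cells get Hoechst staining; high-content analysis of nuclear positions yields radial glia migration distance per well, compared against DMSO controls.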

[14] = IUF_NPC2a_radial_glia_migration_72hr: Leibniz Research Institute for Environmental Medicine (IUF) 72-hour Neural Progenitor Cell Migration Assay for Radial Glia Migration (NPC2a) (AID 2284299)
Summary of the method: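 Single 0.3 mm neurospheres were plated per well in N2 differentiation medium and exposed from the start of differentiation. After 72 hours, brightfield images were taken and radial glia migration from the sphere core edge was measured manually in four directions, averaged per well.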

[15] = IUF_NPC2b_neuronal_migration_120hr: Leibniz Research Institute for Environmental Medicine (IUF) 120-hour Neural Progenitor Cell Migration Assay for Neuron Migration (NPC2b) (AID 2284300)
Summary of the method: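 Fetal human NPC spheres migrate on PDL/laminin during 120 h compound treatment; neuronal migration distance, glia-normalized, scored versus DMSO control.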

[16] = IUF_NPC3_neuronal_differentiation_120hr: Leibniz Research Institute for Environmental Medicine (IUF) 120-hour Neuronal Differentiation Assay (NPC3) (AID 2284301)
Summary of the method: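 Value is percent TUBB3-positive neurons among Hoechst-stained nuclei in the migration area, scored by trained CNN after 120 h differentiation. Primary hNPC spheres on poly-D-lysine/laminin, N2 medium, continuous dosing from day 0, half-refeed day 3; DMSO reference.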

[17] = IUF_NPC4_neurite_length_120hr: Leibniz Research Institute for Environmental Medicine (IUF) 120-hour Neuronal Morphology Assay for Neurite Length (NPC4) (AID 2284302)
Summary of the method: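 Neurite length, the mean in um across TUBB3-stained neurons, is derived by skeletonization of high-content images after 120 h differentiation. Compound exposure, 7 concentrations plus solvent control, ran from plating of hNPC spheres on poly-D-lysine/laminin, with medium half-replaced on day 3.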

[18] = IUF_NPC5_oligodendrocyte_differentiation_120hr: Leibniz Research Institute for Environmental Medicine (IUF) 120-hour Oligodendrocyte Differentiation Assay (NPC5) (AID 2284304; active means hit-call score of the fitted dose curve at least 0.9, where 1 is the maximum;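 further: primary human fetal neural progenitor spheres plated to migrate and differentiate; share of O4-positive cells among Hoechst nuclei found by CNN image analysis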)
Summary of the method: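 After plating on poly-D-lysine/laminin, fetal-derived hNPC spheres differentiated for 120 h at 37C in compound-containing N2 medium, refreshed by half on day 3. O4 immunostaining over Hoechst nuclei in the migration zone gave oligodendrocyte percentage relative to DMSO.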

[19] = IUF_NPC2-5_cytotoxicity_72hr: Cytotoxicity Assessment at 72 hours in the Leibniz Research Institute for Environmental Medicine (IUF) Neural Progenitor Cell Migration and Differentiation Assay for Cytotoxicity (NPC2-5) (AID 2284306; active means hit-call score of the fitted dose curve at least 0.9, where 1 is the maximum;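 further: LDH release into supernatant measured by resorufin fluorescence marking membrane damage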)
Summary of the method: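 Membrane-integrity cytotoxicity at 72 h, read as LDH-driven resorufin fluorescence in supernatant. hNPC spheres from fetal cortex differentiate on coated plates in N2 medium, 37C, 5% CO2; seven serial compound concentrations plus solvent control (DMSO ≤0.1%).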

[20] = IUF_NPC2-5_cytotoxicity_120hr: Cytotoxicity Assessment at 120 hours in the Leibniz Research Institute for Environmental Medicine (IUF) Neural Progenitor Cell Migration and Differentiation Assay (NPC2-5) (AID 2284307; active means hit-call score of the fitted dose curve at least 0.9, where 1 is the maximum)
Summary of the method: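 Membrane-integrity loss is quantified by LDH in supernatant after five days of exposure of migrating, differentiating human fetal NPC spheres; seven serially diluted concentrations are tested with DMSO kept at or below 0.1%.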

[21] = IUF_NPC2-5_cell_number_120hr: Cell Number Assessment at 120 hours in the Leibniz Research Institute for Environmental Medicine (IUF) Neural Progenitor Cell Migration and Differentiation Assay (NPC2-5) (AID 2284308);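 further: count of Hoechst-stained nuclei in migration zone around plated human neural progenitor spheres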
Summary of the method: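 Seven-point serial dilutions plus solvent control were applied to plated 0.3 mm hNPC spheres at differentiation start, with medium half-replaced at day 3. Nuclei positive for Hoechst in the migration zone were enumerated at 120 h.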

[22] = IUF_NPC2-5_viability_120hr: Viability Assessment at 120 hours in the Leibniz Research Institute for Environmental Medicine (IUF) Neural Progenitor Cell Migration and Differentiation Assay (NPC2-5) (AID 2284312)
Summary of the method: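 Alamar blue resorufin fluorescence read after 5 days of differentiation, with compound present from day 0 and replenished at day 3. Primary hNPC spheres on laminin-coated plates, 37C; seven concentrations plus solvent control, fitted against DMSO.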

[23] = CCTE_Mundy_HCI_iCellGluta_NOG_NeuriteLength: CCTE's Neurite Outgrowth Assay in iCellGluta cells for Neurite Length, Mundy Lab (AID 2284318; active means hit-call score of the fitted dose curve at least 0.9, where 1 is the maximum)
Summary of the method: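 Automated high-content imaging of betaIII-tubulin (Alexa Fluor-488) and Hoechst-stained cells gave neurite length, normalized to the DMSO baseline.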

[24] = IUF_NPC1_cytotoxicity_72hr: Cytotoxicity Assessment at 72 hours in the Leibniz Research Institute for Environmental Medicine (IUF) Neural Progenitor Cell Proliferation Assay (NPC1) (AID 2284332; active means hit-call score of the fitted dose curve at least 0.9, where 1 is the maximum;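 further: rising LDH signal means more cytotoxicity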)
Summary of the method: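 Membrane-integrity loss is scored from LDH released into the medium, detected as resorufin fluorescence, with activity fitted upward relative to baseline. Test material stays on human fetal-derived progenitor spheres for 72 h.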

[25] = CCTE_Mundy_HCI_iCellGluta_NOG_NeuronCount: CCTE's Neurite Outgrowth Assay in iCellGluta cells for Neuron Count, Mundy Lab (AID 2284340; active means hit-call score of the fitted dose curve at least 0.9, where 1 is the maximum;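 further: cells fixed about 48 h after compound addition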)
Summary of the method: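 Neuron count read by automated high-content imaging of Hoechst 33342 and betaIII-tubulin/Alexa Fluor-488 labelling in human iPSC glutamatergic neurons. Activity fitted relative to DMSO.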

[26] = CCTE_Mundy_HCI_iCellGluta_NOG_NeuriteCount: CCTE's Neurite Outgrowth Assay in iCellGluta cells for Neurite Count, Mundy Lab (AID 2284342; active means hit-call score of the fitted dose curve at least 0.9, where 1 is the maximum;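 further: chemical exposure about 48 hours starting 2 hours after plating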)

Measured: AC50

CC1(C)C(C=C(Cl)c2ccc(Cl)cc2)C1C(=O)OC(C#N)c1ccc(F)c(Oc2ccccc2)c1 (stereo unspecified)
inactive: [4] | [5] | [6] | [7] | [8] | [10] | [11] | [12] | [13] | [14] | [15] | [16] | [17] | [18] | [19] | [20] | [21] | [22] | [24] | [25]
active: [1] 61.6 µM | [2] 72 µM | [3] 75.2 µM | [9] 23.5 µM | [23] 67.3 µM | [26] 74.1 µM
